For 19 molecules, residual activity results are on record in ChEMBL document CHEMBL2218924, “A broad activity screen in support of a chemogenomic map for kinase signalling research and drug discovery” (Biochem J, 2013).

Molecules are shown by their SMILES.

In this experiment the target is T1, Tyrosine-protein kinase ZAP-70 (Homo sapiens) (UniProt P43403).
T1 sequence (whole entry): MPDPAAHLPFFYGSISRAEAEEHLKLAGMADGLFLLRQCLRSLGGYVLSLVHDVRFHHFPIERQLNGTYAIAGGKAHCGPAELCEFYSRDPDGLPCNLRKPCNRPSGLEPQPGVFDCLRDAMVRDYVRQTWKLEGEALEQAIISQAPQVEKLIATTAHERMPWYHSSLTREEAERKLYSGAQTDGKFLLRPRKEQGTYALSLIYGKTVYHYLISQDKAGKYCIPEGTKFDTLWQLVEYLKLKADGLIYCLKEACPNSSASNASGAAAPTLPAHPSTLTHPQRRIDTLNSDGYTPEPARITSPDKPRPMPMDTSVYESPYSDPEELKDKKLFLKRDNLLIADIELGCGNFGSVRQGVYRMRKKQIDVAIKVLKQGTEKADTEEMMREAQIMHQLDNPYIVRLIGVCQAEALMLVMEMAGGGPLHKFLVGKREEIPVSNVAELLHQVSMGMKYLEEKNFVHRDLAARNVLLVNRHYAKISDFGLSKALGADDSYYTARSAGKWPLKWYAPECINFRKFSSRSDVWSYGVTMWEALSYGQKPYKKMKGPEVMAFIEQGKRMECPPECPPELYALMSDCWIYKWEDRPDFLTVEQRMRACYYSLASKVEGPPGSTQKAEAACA
Conditions: at 10 µM.
Take `COc1cc2ncnc(Nc3ccc(Oc4ccccc4)cc3)c2cc1OC`: the residual activity is 114%.

For the molecule `O=C1NC(=O)/C(=C/c2ccc3c(c2)OC(F)(F)O3)S1`, the residual activity was 102%.

Turning to `Cn1cc(/C=C2\C(=O)Nc3ccc(S(N)(=O)=O)cc32)c2ccccc21`, the residual activity turned out to be 125%. In the case of `Nc1ncnc2c1c(-c1ccc(Oc3ccccc3)cc1)cn2C1CCCC1` it was 99%; in that of `CNc1cc2c(Nc3cccc(Br)c3)ncnc2cn1`, 108%; in that of `CCOc1cc2ncnc(Nc3cccc(Br)c3)c2cc1OCC`, 119%. In the case of `O=C1NC(=O)C(c2cn(CCCn3ccnc3)c3ccccc23)=C1Nc1ccccc1` it was 118%. For `C[C@@H](N)[C@H]1CC[C@H](C(=O)Nc2ccncc2)CC1`, the residual activity worked out at 122%. In the case of `COc1ccc(CNc2nc(N(CCO)CCO)nc3c2ncn3C(C)C)cc1` it was 88%; in that of `O=Nc1c(-c2c(O)[nH]c3ccccc23)[nH]c2ccccc12`, 91%; in that of `CC(C)[C@H](CO)Nc1nc(Nc2cc(N)cc(Cl)c2)c2ncn(C(C)C)c2n1`, 98%. In the case of `O=c1cc(N2CCOCC2)oc2c1ccc1ccccc12` it was 93%.

For the molecule `COc1ccc(OC)c2c(=S)c3ccccc3[nH]c12`, the residual activity turned out to be 88%. In the case of `N#C/C(=C\c1ccc(O)c(O)c1)C(=O)NCc1ccccc1` it was 129%; in that of `CC(C)c1nn(-c2c(Cl)cccc2Cl)c2nc(Cc3ccc(OCCO)cc3)[nH]c(=O)c12`, 84%. Consider `Cc1cc2ncc(-c3ccccc3)nc2cc1C`, for which the residual activity came out at 98%. In the case of `Cc1ccc(NC2=CC(=O)c3sc(C)nc3C2=O)cc1` it was 96%.

`Oc1c2ccccc2c2c3c(cccc13)N=N2`: the residual activity is 98%.

For `Cn1nc2c3c(cccc31)C(=O)c1ccccc1-2`, the residual activity came out at 85%.
